Screens deposited in PubChem BioAssay by National Center for Advancing Translational Sciences (NCATS).
Sampled rows, rich in hits. Any-hit rate of the full collection: about 3.3%.
AmpC inh detg – AmpC beta-lactamase inhibition with detergent present. Potency, µM (series often up to 114 µM), without a hit: at the highest dose activity change, negative = inhibition, hits mostly inhibitors. actives 0.041% (n = 370,000). P00811. AmpC hydrolysis of nitrocefin, absorbance 480 nm, 0.01% Triton;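 further: 0% = no-compound wells and -100% = no-enzyme wells; nearly all actives have a fitted effect of over 25% in size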
Target sequence (P00811 whole entry, looked up): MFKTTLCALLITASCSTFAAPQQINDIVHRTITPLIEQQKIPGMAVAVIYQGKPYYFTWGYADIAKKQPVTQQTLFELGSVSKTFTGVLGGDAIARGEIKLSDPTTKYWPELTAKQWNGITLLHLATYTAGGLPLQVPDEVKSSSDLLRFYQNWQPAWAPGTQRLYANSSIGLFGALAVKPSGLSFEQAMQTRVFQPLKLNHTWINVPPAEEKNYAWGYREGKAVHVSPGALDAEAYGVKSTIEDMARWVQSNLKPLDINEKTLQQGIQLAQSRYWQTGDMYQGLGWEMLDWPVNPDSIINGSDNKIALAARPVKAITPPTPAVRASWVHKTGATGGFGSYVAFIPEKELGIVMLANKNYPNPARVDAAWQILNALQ
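20 mM phosphate pH 7.0 + 0.01% (detergent screen) or 0.0001% Triton X-100; 5.3 nM AmpC reagent; cpd preinc 15 min RT; nitrocefin (800 uM stock) to start; A480 q20 s × 4 min; Activity was normalised to no-enzyme and no-compound control wells.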
Sm TGR block – inhibitors of Schistosoma mansoni thioredoxin glutathione reductase; actives 3% (n = 360,000); AID 485364; Q962Y6; purified TGR, DTNB reduction, TNB absorbance 405 nm; Potency, µM (titrated, usually from 114 µM), without a hit: at the top dose activity change, negative = inhibition, usual class: inhibitors; further: nearly all actives have a fitted effect of over 60% in size
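First, TGR (20 nM dispensed) and NADPH were mixed with compound. Second, a 15 min room-temperature incubation followed. Third, further NADPH and then DTNB were added to start the reaction. Finally, TNB absorbance was monitored kinetically.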
AmpC inh no detg – AmpC beta-lactamase inhibition without detergent; Potency, µM (titrated, usually from 57.1 µM), for inactives: top-dose activity change, negative = inhibition, most hits filed as inhibitors; P00811; AmpC nitrocefin hydrolysis, absorbance 480 nm, 0.0001% Triton; actives 0.52% (n = 330,000);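 further: plate controls were no compound for no effect and no enzyme for full effect; nearly all actives have a fitted effect of over 20% in size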
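AmpC (5.3 nM in the dispensed reagent) in 20 mM phosphate pH 7.0 with 0.01% (detergent screen) or 0.0001% Triton X-100 was preincubated with compounds for 15 min at room temperature. Nitrocefin was then added from an 800 uM solution, and hydrolysis was followed at 480 nm.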
Numbers without * were called inactive; ? = inconclusive; nt = no result shown; [ ] = dose if it differs, or a comment. The call rests on the fitted dose curve; in most records, active means well fitted curve in the direction sought with a large enough effect; inconclusive means small, poorly fitted or top-dose-only effect, or another doubt; inactive means no such curve, though single readings can be large; an effect the other way counts as inactive or inconclusive. Unless noted, on the % scale 0 is the no-effect control and ±100 the full control effect; potency means the concentration at half of the fitted maximal effect.

SMILES | AmpC inh detg | Sm TGR block | AmpC inh no detg
CCOc1ccccc1C(=O)N(Cc1cc(OC)c(OC)c(OC)c1)c1ccccn1 | 14% | 5% | nt
CN1C(=O)C(Cc2cccs2)C(=O)N(C)C1=O | ? | ? | -3%
Cc1ccccc1NC(=O)c1c(C)oc2ccc(O)c(CN3CCCC(C)C3)c12 (configuration not stated) | 14% | -3% | nt
CCCc1nc2sc3c(c2c(=O)n1NC(=O)c1ccco1)CC(C)(C)OC3 | -10%[57.1 µM] | 11µM* | -22%
O=C(NCCc1ccccc1)C1CCN(S(=O)(=O)N2CCC3(CC2)OCCO3)CC1 | -1% | -14% | 0.56µM*
Oc1cc(Nc2ccc(N3CCCCC3)cc2)cc2cccnc12 | -19% | -24% | -26%
Cc1ccc(NC2=C(Cl)C(=O)OC2OC(=O)c2ccc(C)cc2)cc1 (configuration not stated) | 8.9µM* | -13% | -47%
CC1C(=O)OC2C1CCC1(C)CCC(=O)C(C)C21 (configuration not stated) | -4% | 3.5µM* | 59%
O=C(Cn1cc2c(n1)CCCCC2)NCCCN1CCOCC1 | ? | 3% | 45µM*
COc1cc(NS(=O)(=O)c2ccc(NC(=S)NC(=O)/C=C/c3ccc(F)cc3)cc2)ncn1 | -8% | -15% | -24%
Cc1ccc(C(=O)c2sc(Nc3ccccc3F)c(S(=O)(=O)c3ccccc3)c2N)c(C)c1 | -8% | 3% | nt
Cc1oc(-c2ccc(Cl)cc2)nc1CS(=O)CC(=O)NCCN1CCCC1 (configuration not stated) | -13% | 2% | 50%
CC(C)(C)OC(=O)N1CCN(C(=O)c2[nH]cnc2C(=O)Nc2ccon2)CC1 | 3% | 0% | -11%
COc1cccc(CNc2ncc(-c3ccc(Br)cc3)n2C)c1 | -5% | 11% | nt
CN=c1scc(-c2ccc([N+](=O)[O-])cc2)n1/N=C/c1ccco1 | 2% | 0% | -31%
CC(C)Oc1cccc(C(=O)NC(=S)Nc2cccc(NC(=O)c3ccccc3Cl)c2)c1 | -19% | -11% | 3.2µM*
CCOC(=O)c1ccc(N2C(=O)CC(N3CCCC(C)C3)C2=O)cc1 (configuration not stated) | -11% | 25µM* | 5%
Cc1cc2n(n1)CCC(=O)N2Cc1ccc(C(=O)Nc2cc(Cl)ccc2C)cc1 | 12% | 6% | nt
CCOC(=O)C1C(=O)C(C(=O)OCC)C(c2cccnc2)NC1c1cccnc1 (configuration not stated) | 2% | 25µM* | 1%
Cc1ccc(NC(=O)NCc2c(-n3cccc3)sc3c2CCCC3)c(Cl)c1 | -3% | -10% | nt
O=c1c2ccccc2nc(CSc2nnnn2-c2ccccc2)n1-c1ccccc1Cl | 3% | -6% | -22%
CCN1C(=O)CC(N2CCC(Nc3ccc(F)cc3)CC2)C1=O (configuration not stated) | -10% | -11% | -1%
O=C(Nc1cccc(Cl)c1)c1ccc2nc(CCc3ccccc3)oc2c1 | 20% | 6% | nt
CC(C)(C)c1ccc(Oc2nc3ccccn3c(=O)c2/C=C(\C#N)c2nc3ccccc3s2)cc1 | 20% | 3.2µM* | nt
O=C1OC(c2ccc(Cl)cc2)=N/C1=C\C=C\c1ccco1 | -13% | 28µM* | -30%
SMILES | AmpC inh detg | Sm TGR block | AmpC inh no detg
O=CC1=C(N2CCOCC2)/C(=C/c2ccc(Cl)cc2)CC1 | -5% | 22µM* | 0%
COc1ccc(Cl)cc1C(=O)NCC(c1ccco1)N1CCCC1 (configuration not stated) | 3% | -23% | 0.16µM*
COc1cccc2cc(S(=O)(=O)c3ccccc3)c(=Nc3ccc4c(c3)OCCO4)oc12 | -6% | -2% | 3.5µM*
O=C(Nc1ccc(C(=O)N2CCCC(CO)C2)cc1)c1ccc(Br)o1 (configuration not stated) | nt | nt | -10%
CCOc1ccc(NC(=O)C(NS(=O)(=O)c2ccc3c(c2)CCN3C(C)=O)C(C)C)cc1 (configuration not stated) | 2% | -8% | nt
COc1ccc(CNC(=O)CCc2c(C)c3cc4c(C)c(C)oc4cc3oc2=O)cc1OC | -7% | 1% | nt
Cc1ccc(CN2CCC(CNC(=O)c3cc4ccc5cccnc5c4[nH]3)CC2)cc1 | 13% | 15% | nt
Cc1ccc(S(=O)(=O)Cc2ccc(C(=O)N3CCC4(CC3)OCCO4)o2)cc1 | -10% | 22µM* | -4%
O=C(Nc1ccc(N2CCN(C(=O)c3ccccc3)CC2)cc1)c1ccc(Br)o1 | -13% | -10% | 0%
Nc1ccccc1Nc1ccc([N+](=O)[O-])cc1[N+](=O)[O-] | ? | -2% | -15%
O=C(OCc1ccco1)c1ccc2c(c1)N(Cc1cccc(F)c1)C(=O)c1ccccc1S2 | -2% | -22% | nt
Cc1ccc(OC(=O)c2ccc(C)c(C)c2)cn1 | -4% | 2% | 82%
COC(=O)c1ccc(CSc2ccc3nnc(-c4cccc(F)c4)n3n2)o1 | -19% | 25µM* | ?
O=C(c1ccc2c(c1)OCCO2)N(Cc1cccnc1)c1nc2c(F)cc(F)cc2s1 | 2% | 8% | nt
COc1ccccc1CNC(=O)c1cccn1-c1nnc(N2CCCC2)s1 | 5% | 5% | nt
O=C(NCc1ccc2c(c1)OCO2)c1ccc(C2SCC(=O)N2Cc2ccco2)cc1 (configuration not stated) | -6% | ? | -29%
CN(C(=O)c1ccc2c(c1)N(Cc1cccc(Cl)c1)C(=O)c1ccccc1S2(=O)=O)C1CCCCC1 | 8% | 17% | nt
CCCNC(=O)c1ccccc1NC(=O)c1nsc2ccccc12 | 20% | 6% | nt
CC(=O)c1cccc(NC(=S)NC(=O)c2ccccc2)c1 | -10% | 28µM* | -25%
CCOC(=O)C1CCCN(C(=O)c2ccc3c(c2)N(Cc2ccc(Cl)cc2)C(=O)c2ccccc2S3=O)C1 (configuration not stated) | -14% | 1% | nt
COc1ccccc1C(=O)Nc1nnc(SCc2cc(=O)c3cc(Cl)ccc3[nH]2)s1 | -3% | -5% | nt
O=C(CN1C(=O)CCSc2ccccc21)Nc1ccc(C(F)(F)F)cc1 | -2% | -8% | nt
CCN(CC)c1c([N+](=O)[O-])c(=O)n(C)c2ccccc12 | 2% | -1% | -19%
Cc1cc(N2CCOCC2)ccc1/C=C1\C(=O)NC(=O)N(c2ccccc2)C1=O | -8% | ? | -25%
FC(F)(F)c1nnc2c(Sc3ccccn3)nc3ccccc3n12 | 0% | 25µM* | -10%
SMILES | AmpC inh detg | Sm TGR block | AmpC inh no detg
CCOc1ccc(C2C(C(=O)c3cccs3)=C(O)C(=O)N2CCN2CCOCC2)cc1 (configuration not stated) | -10% | -17% | 61%
Cc1cccc(CS(=O)(=O)c2ncc(Cl)c(C(=O)Nc3nc4ccc(F)cc4s3)n2)c1 | 10% | -28% | nt
Cc1cccc(Nc2c3c(nc4nncn24)CCC3)c1C | 20% | 40µM* | nt
CCN(CC)CCN1C(=O)C(O)=C(C(C)=O)C1c1ccccc1[N+](=O)[O-] (configuration not stated) | -10% | 45µM* | -7%
CCC(C(=O)Nc1cc(OC)ccc1OC)n1c(C)c2cnn(-c3ccccc3)c(=O)c2c1C (configuration not stated) | -6% | -15% | nt
CCOC(=O)c1ccc(N2C(=O)CC(Sc3ncccn3)C2=O)cc1 (configuration not stated) | 1% | 40µM* | -20%
CC(Sc1nnc(C2CC2)n1-c1ccccc1)C(=O)N1CCCC1 (configuration not stated) | -1% | 32µM* | 1%
COc1ccc(Nc2ccc(OC)cc2)cc1 | -2% | 40µM* | -19%
